A short description of experiment [1]: Viability qHTS for spleen associated tyrosine kinase inhibitor (SYKi) naive MV4-11 cells (AID 1963823). Further: nearly all actives have a fitted effect of over 40% in size. In short, it runs like this: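 Viability of MV4-11 AML cells lacking prior SYK inhibitor exposure is scored by CellTiter-Glo luminescence following 72 hr compound incubation at 37 C, 5% CO2, seeded at 500 cells per well.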
(qHTS replaces the single test concentration by a dilution series.)

Experiment [2] can be described thus: Viability qHTS for spleen associated tyrosine kinase inhibitor (SYKi) drug resistant MV4-11 cells (AID 1963824). Further: nearly all actives have a fitted effect of over 35% in size. The method, boiled down: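 SYK-inhibitor-resistant MV4-11 AML cells were seeded at 500 per well onto compound and cultured 72 hours (37 °C, 5% CO2). CellTiter-Glo was then added, and after 10 min at room temperature, luminescence gave viability.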

Experiment [3] is described as follows: Cellular viability qHTS for adrenocortical cancer (ACC) cell line SW-13 (AID 1963989). Further: nearly all actives have a fitted effect of over 65% in size.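 On activity (max response): cells grown in serum-free medium with ITS supplement; on the % scale 0 is the no-effect control and ±100 the full control effect.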 Conditions: SW-13 ACC cells viability, CellTiter-Glo, 48 h; activity (max response): active compounds read low. The method, boiled down:
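Luminescent ATP read-out (CellTiter-Glo, 20 min at room temperature) measured metabolically competent SW-13 cells after 48 h compound treatment. Final concentrations spanned up to 46 uM; bortezomib served as positive control.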

Experiment [4] is described as follows: Cellular viability qHTS for adrenocortical cancer (ACC) cell line NCI-H295R (AID 1963990). Further: nearly all actives have a fitted effect of over 60% in size. In short, it runs like this: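 IC50 and maximal efficacy derive from four-parameter logistic modelling of titration curves, with reads scaled between DMSO-only wells (0%) and doxorubicin hydrochloride (100% inhibition). Compounds spanned up to 46 uM over 48 h.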

“And” between values parts separate entries of the source, which are not always exact repeats. Equal values may be shown once. Results filed as inconclusive are left out. Values without a mark were called inactive. The source made the active and inactive calls. The call rests on the fitted dose curve; in most records, active means well fitted curve in the direction sought with a large enough effect; inconclusive means small, poorly fitted or top-dose-only effect, or another doubt; inactive means no such curve, though single readings can be large; an effect the other way counts as inactive or inconclusive.
Potency means the concentration at half of the fitted maximal effect.

On to `CC[C@H](Nc1ncnc2nc[nH]c12)c1oc2ccccc2c(=O)c1-c1cccc(F)c1`, for which the Potency in experiment [1] was 5.9 µM (active); in experiment [2], 14.8 µM (active). Also, the activity (max response) in experiment [3] was -13.2%.
On to `OC[C@H]1O[C@@H](S[C@@H]2O[C@H](CO)[C@H](O)[C@H](n3cc(-c4cccc(F)c4)nn3)[C@H]2O)[C@H](O)[C@@H](n2cc(-c3cccc(F)c3)nn2)[C@H]1O`, for which, in experiment [4], the Potency entry is “inactive”.
With `CCC1=C[C@@H]2CN(C1)Cc1c([nH]c3ccccc13)[C@@](C(=O)OC)(c1cc3c(cc1OC)N(C)[C@H]1[C@@](O)(C(=O)OC)[C@H](OC(C)=O)[C@]4(CC)C=CCN5CC[C@]31[C@@H]54)C2`, the Potency in experiment [4] was 20.6 nM (active) and 2.54 µM (active).
Consider `COc1ccc(-c2cc(C(O)C3CCCCN3)c3ccccc3n2)cc1` (centres undefined), for which the Potency in experiment [1] is 0.525 µM (active); in experiment [2] it was 1.66 µM (active); in experiment [3], 28.2 µM (active); in experiment [4] it was 11.2 µM (active).
As for `C[C@@H](O)[C@@H]1NC(=O)[C@H](CCCCN)NC(=O)[C@@H](Cc2c[nH]c3ccccc23)NC(=O)[C@H](Cc2ccccc2)NC(=O)[C@@H](NC(=O)[C@H](N)Cc2ccccc2)CSSC[C@@H](C(=O)N[C@H](CO)[C@@H](C)O)NC1=O`, the Potency result in experiment [1], in experiment [2] and in experiment [4] was “inactive” each time. Further, the activity (max response) in experiment [3] was -1.31%.
For `CC(/C=C/[C@@H]1C[C@]1(C)c1ccc2c(c1)C(C)(C)CCC2(C)C)=C\C(=O)O`, the Potency in experiment [1] was 0.0661 µM (active); in experiment [2], 0.468 µM (active). Further, the activity (max response) in experiment [3] was -5.24%. For the same molecule, the Potency entry in experiment [4] is “inactive”.
For the molecule `CCC(=O)NC[C@H](Cc1ccc(OCCc2nc(-c3ccccc3)oc2C)cc1)N/C(C)=C\C(=O)c1ccc(C(F)(F)F)cc1`, the Potency in experiment [1] was 16.6 µM (active); in experiment [2], 11.8 µM (active). Besides, the activity (max response) in experiment [3] was -7.93%. Moreover, in experiment [4], the Potency entry is “inactive”.
`N#Cc1cc2cc(CN3CCC(Nc4ncnc5sc(CC(F)(F)F)cc45)CC3)c(O)cc2n1Cc1cn[nH]c1`: the Potency in experiment [1] is 0.742 µM (active); in experiment [2] it was 1.32 µM (active); in experiment [3] it was 14.1 µM (active); in experiment [4], 8.91 µM (active).
On to `CN1C(=O)N[C@H](Cc2c[nH]c3c(Cl)cccc23)C1=O`, for which the Potency result in experiment [1], in experiment [2] and in experiment [4] was “inactive” in each case. For the same molecule, in experiment [3], the activity (max response) was -3.83%.
In the case of `CC(C(=O)O)c1ccc2c(c1)[nH]c1ccc(Cl)cc12` (centres undefined), the Potency result in experiment [1], in experiment [2] and in experiment [4] was “inactive” each time. In experiment [3], the activity (max response) was -19.1%.
`COc1cc(C(=O)N2CCCCCCC2)cc(OC)c1OC`: the Potency result in experiment [1], in experiment [2] and in experiment [4] was “inactive” throughout. Also, the activity (max response) in experiment [3] was 6.12%.
For `Cc1cc(OCc2nnc(SC3CCCC3)n2-c2cccnc2)ccc1-c1ccc(S(C)(=O)=O)cc1`, the Potency in experiment [1] is 0.184 µM (active); in experiment [2], 0.116 µM (active). Besides, the activity (max response) in experiment [3] is -6.15%. In experiment [4], the Potency result is “inactive”.
Consider `Oc1c(Cl)cc(Cl)c(Cl)c1Cc1c(O)c(Cl)cc(Cl)c1Cl`, for which the Potency was 8.41 µM (active) in experiment [1], 5.96 µM (active) in experiment [2], 1.84 µM (active) in experiment [3] and 2.06 µM (active) in experiment [4].
As for `O=C1CC(c2c[nH]c3ccc(F)cc23)C(=O)N1` (centres undefined), the Potency result in experiment [1], in experiment [2] and in experiment [4] was “inactive” throughout. In addition, the activity (max response) in experiment [3] was -18.5%.
For `CC(C)CNc1ccnc(NCc2csc(-c3ccccc3)n2)n1`, the Potency in experiment [1] is 1.66 µM (active); in experiment [2], 1.16 µM (active); in experiment [3], 11.2 µM (active); in experiment [4], 11.2 µM (active).
On to `Nc1ccc([N+](=O)[O-])c(C(F)(F)F)c1`, for which the Potency entry in experiment [1], in experiment [2] and in experiment [4] was “inactive” each time. Besides, the activity (max response) in experiment [3] is 0.003%.
Take `O=C(O)C[C@H](O)C[C@H](O)/C=C/c1c(C2CC2)nc2ccccc2c1-c1ccc(F)cc1`: the Potency is 461 nM (active) and 525 nM (active) in experiment [1]; 164 nM (active) and 235 nM (active) in experiment [2]; 3.16 µM (active) in experiment [3]; 3.55 µM (active) in experiment [4].
Regarding `COCCOc1cnc2ccn([C@H](C)c3nnc4c(F)cc(-c5cnn(C)c5)cn34)c(=O)c2c1`, the Potency entry in experiment [1], in experiment [2] and in experiment [4] was “inactive” in each case. In experiment [3], the activity (max response) was -16.1%.
On to `CC(=O)Nc1ccc(OCCOCCOc2ccc(NC(C)=O)cc2)cc1`, for which the Potency entry in experiment [1], in experiment [2] and in experiment [4] was “inactive” each time. In addition, the activity (max response) in experiment [3] is -7.42%.
`NS(=O)(=O)c1cc(-c2nn[nH]n2)c(NCc2cccs2)cc1Cl`: the Potency result in experiment [1], in experiment [2] and in experiment [4] was “inactive” each time. The activity (max response) in experiment [3] was 11.4%.
In the case of `Cc1cc(O[C@@H](CCC(F)(F)F)c2ccc(C(=O)NCCC(=O)O)cc2)cc(C)c1-c1ccc(C(C)(C)C)cc1`, the Potency in experiment [1] was 13.2 µM (active); in experiment [2] it was 9.34 µM (active); in experiment [3], 25.1 µM (active); in experiment [4], 22.4 µM (active).
Take `Cc1cc(O)c(C)c(C)c1O`: the Potency entry in experiment [1], in experiment [2] and in experiment [4] was “inactive” throughout. For the same molecule, in experiment [3], the activity (max response) was 6.25%.
As to `Oc1ccccc1`, the Potency result in experiment [1], in experiment [2] and in experiment [4] was “inactive” each time. In experiment [3], the activity (max response) is 8.68%.
Take `Cc1cc(O)c(-c2ccc([C@@H](C)CN(C)C)cc2)c2c1[nH]c(=O)c1sccc12`: the Potency in experiment [1] is 0.0184 µM (active); in experiment [2], 0.0092 µM (active); in experiment [3], 0.0891 µM (active); in experiment [4], 0.251 µM (active).

The values above are taken from PubChem BioAssay (NCATS).
